Inconclusive results are not listed. The source made the active and inactive calls. Unless noted, the call rests on the fitted dose curve.
Tests used:
[1] = Nuclear factor erythroid 2-related factor 2/antioxidant responsive element (Nrf2/ARE) small molecule agonists: qHTS cell viability counter screen in human keratinocytes (AID 1919968; active means well fitted curve in the direction sought with a large enough effect in the repeat runs; an effect the other way counts as inactive or inconclusive; further: nearly all actives have a fitted effect of over 55% in size)
Method in brief: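 KeratinoSens cells (HaCaT keratinocytes stably carrying an ARE-luciferase reporter) were seeded at 1,500 cells/well and rested 5 h at 37 C/5% CO2. They were then exposed to compounds in DMSO for 23 h. Viability was read by CellTiter-Fluor fluorescence after 1 h.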

[2] = Nuclear factor erythroid 2-related factor 2/antioxidant responsive element (Nrf2/ARE) small molecule agonists: luciferase reporter gene qHTS assay in human keratinocytes (AID 1919969); further: nearly all actives have a fitted effect of over 35% in size
[3] = molecular target: Gonadotropin-releasing hormone receptor (Homo sapiens) (UniProt P30968); assay: Human gonadotropin-releasing hormone receptor (GnRHR) small molecule agonists, calcium flux assay in GnRHR-HEK293 cells (AID 1920063); further: nearly all actives have a fitted effect of over 35% in size
Chain of Gonadotropin-releasing hormone receptor (Homo sapiens) (P30968 whole entry, looked up): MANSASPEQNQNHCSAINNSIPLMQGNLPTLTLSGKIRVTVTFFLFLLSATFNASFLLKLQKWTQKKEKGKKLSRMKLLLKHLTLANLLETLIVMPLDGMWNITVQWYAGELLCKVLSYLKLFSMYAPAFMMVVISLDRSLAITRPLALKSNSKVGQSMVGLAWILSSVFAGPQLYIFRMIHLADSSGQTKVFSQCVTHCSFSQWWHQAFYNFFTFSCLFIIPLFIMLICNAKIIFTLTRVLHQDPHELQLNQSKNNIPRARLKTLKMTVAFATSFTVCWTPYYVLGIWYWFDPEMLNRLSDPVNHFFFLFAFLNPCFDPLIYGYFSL
Method in brief: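 HEK293 cells stably expressing human GnRHR were plated 18 h at 37 °C, loaded with calcium dye 1 h at 37 °C, then given compound in agonist mode; fluorescence (Ex/Em 480/540) read kinetically for 3 min at 1 s intervals.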

[4] = molecular target: KiSS-1 receptor (Homo sapiens) (UniProt Q969F8); assay: Human kisspeptin (KISS1R) small molecule agonists, calcium flux assay in KISS1R-HEK293 cells (AID 1920064; active means well fitted curve in the direction sought with a large enough effect in the repeat runs; an effect the other way counts as inactive or inconclusive)
Chain of KiSS-1 receptor (Homo sapiens) (Q969F8 whole entry, looked up): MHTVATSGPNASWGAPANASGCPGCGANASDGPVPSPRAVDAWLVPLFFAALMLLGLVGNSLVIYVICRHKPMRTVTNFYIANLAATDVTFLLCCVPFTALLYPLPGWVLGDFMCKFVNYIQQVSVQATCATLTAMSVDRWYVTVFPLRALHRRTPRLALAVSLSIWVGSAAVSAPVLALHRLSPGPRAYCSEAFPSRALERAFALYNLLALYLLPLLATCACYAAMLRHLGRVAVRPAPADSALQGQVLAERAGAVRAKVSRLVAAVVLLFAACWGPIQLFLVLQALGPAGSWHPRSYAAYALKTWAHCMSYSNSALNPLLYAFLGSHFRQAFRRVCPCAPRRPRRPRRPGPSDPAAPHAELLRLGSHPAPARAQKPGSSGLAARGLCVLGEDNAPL
Method in brief: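 HEK293 cells stably expressing human KISS1R were plated 18 h at 37 °C, loaded with calcium dye for 1 h at 37 °C, then given compound by pin tool. Fluorescence (Ex/Em 480/540) was read kinetically for 3 min.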

[5] = G protein-coupled receptor (GPCR) small molecule agonists, calcium flux assay: HEK293 wild type cell line counter screen (AID 1920065)
Method in brief: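 Cells were plated and cultured 18 h at 37 C/5% CO2, then loaded with calcium dye for 1 h at 37 C. Compounds in DMSO were pin-transferred in agonist mode, and fluorescence (Ex/Em 480/540) was read kinetically for 3 min at 1 s intervals.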

[6] = p53 small molecule agonists, cell-based qHTS assay with human liver microsomes (AID 1963577)
Method in brief: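 Cells carrying a p53-responsive bla reporter were rested 5 h (37 C, 5% CO2) before compound transfer. Human liver microsomes plus NADPH, 0.5 mg/mL final apiece, supplied metabolism during the 16 h 37 C exposure.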

[7] = p53 small molecule agonists, cell-based qHTS assay with rat liver microsomes (AID 1963578)
Method in brief: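 Fluorescence from a beta-lactamase reporter under a p53 response element was measured after cells had been incubated 16 h at 37 C with test compound and rat liver microsomes plus NADPH (0.5 mg/mL final each).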

[8] = p53 small molecule agonists, cell-based qHTS assay with human liver microsomes: qHTS cell viability counter screen (AID 1963579); further: nearly all actives have a fitted effect of over 45% in size
Method in brief: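 Seed p53RE-bla cells at 4,000 per well; incubate 5 h at 37 C; add compound, human liver microsomes and NADPH; incubate 16 h at 37 C; add CellTiter-Glo; after 30 min at room temperature, read luminescence.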

[9] = p53 small molecule agonists, cell-based qHTS assay with rat liver microsomes: qHTS cell viability counter screen (AID 1963580); further: nearly all actives have a fitted effect of over 45% in size
Method in brief: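 HCT-116 p53RE-bla, 4,000 cells/well, 5 h pre-incubation; cpd + rat liver microsomes 0.5 mg/mL + NADPH 0.5 mg/mL (final); 16 h, 37 C; CellTiter-Glo, 30 min RT; luminescence.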

[10] = p53 small molecule agonists, cell-based qHTS assay: qHTS cell viability counter screen (AID 1963581); further: nearly all actives have a fitted effect of over 45% in size
Method in brief: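 p53RE-bla HCT-116 cells were exposed to compounds for 16 h at 37 C; after the beta-lactamase FRET read in the same wells, CellTiter-Glo was added and luminescence (intracellular ATP) read after 30 min at room temperature.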

[11] = p53 small molecule agonists, cell-based qHTS assay (AID 1963582; active means well fitted activation curve with a large enough effect in the signal ratio in the repeat runs, not every such curve was filed as active; the % refers to the signal ratio)
Method in brief: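 p53RE-bla beta-lactamase reporter cells rested 5 h at 37 C/5% CO2, then received compounds in DMSO by pin transfer and were incubated 16 h at 37 C. LiveBLAzer B/G FRET substrate was loaded for 2 h at room temperature before fluorescence reading.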

[12] = molecular target: 5-hydroxytryptamine receptor 2A (Homo sapiens) (UniProt P28223); assay: 5-hydroxytryptamine receptor 2A (HTR2A) small molecule antagonists, cell-based qHTS assay (AID 1963586); further: nearly all actives have a fitted effect of over 45% in size
Chain of 5-hydroxytryptamine receptor 2A (Homo sapiens) (P28223 whole entry, looked up): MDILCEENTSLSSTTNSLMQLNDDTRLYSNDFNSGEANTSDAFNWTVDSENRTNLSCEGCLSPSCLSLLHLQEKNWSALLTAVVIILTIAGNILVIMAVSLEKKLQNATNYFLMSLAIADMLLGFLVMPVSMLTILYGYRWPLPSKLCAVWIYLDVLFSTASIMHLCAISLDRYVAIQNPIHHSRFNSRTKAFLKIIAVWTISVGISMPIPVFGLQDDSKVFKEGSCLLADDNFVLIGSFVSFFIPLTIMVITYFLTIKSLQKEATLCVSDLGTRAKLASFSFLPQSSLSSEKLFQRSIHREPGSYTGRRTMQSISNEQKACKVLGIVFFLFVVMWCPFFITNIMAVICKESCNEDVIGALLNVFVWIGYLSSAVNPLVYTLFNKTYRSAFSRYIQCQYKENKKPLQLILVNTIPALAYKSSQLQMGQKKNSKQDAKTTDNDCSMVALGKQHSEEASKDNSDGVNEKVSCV
Method in brief: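 Antagonist-mode intracellular calcium assay: DOI (4 nM) added after 5 min compound pre-incubation at room temperature to dye-loaded HTR2A-CHO cells. Fluorescence followed for 3 min, sampled every second.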

[13] = molecular target: 5-hydroxytryptamine receptor 2A (Homo sapiens) (UniProt P28223); assay: 5-hydroxytryptamine receptor 2A (HTR2A) small molecule agonists, cell-based qHTS assay (AID 1963587); further: nearly all actives have a fitted effect of over 30% in size
Method in brief: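 Kinetic calcium-flux fluorescence (2 min, 1 sec intervals) after compound addition in agonist mode. HTR2A-CHO cells were cultured 18 h, then dye-loaded 1 h at 37 C.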

[14] = molecular target: Muscarinic acetylcholine receptor M1 (Homo sapiens) (UniProt P11229); assay: Cholinergic receptor muscarinic 1 (CHRM1) small molecule antagonists, cell-based qHTS assay (AID 1963588); further: nearly all actives have a fitted effect of over 40% in size
Chain of Muscarinic acetylcholine receptor M1 (Homo sapiens) (P11229 whole entry, looked up): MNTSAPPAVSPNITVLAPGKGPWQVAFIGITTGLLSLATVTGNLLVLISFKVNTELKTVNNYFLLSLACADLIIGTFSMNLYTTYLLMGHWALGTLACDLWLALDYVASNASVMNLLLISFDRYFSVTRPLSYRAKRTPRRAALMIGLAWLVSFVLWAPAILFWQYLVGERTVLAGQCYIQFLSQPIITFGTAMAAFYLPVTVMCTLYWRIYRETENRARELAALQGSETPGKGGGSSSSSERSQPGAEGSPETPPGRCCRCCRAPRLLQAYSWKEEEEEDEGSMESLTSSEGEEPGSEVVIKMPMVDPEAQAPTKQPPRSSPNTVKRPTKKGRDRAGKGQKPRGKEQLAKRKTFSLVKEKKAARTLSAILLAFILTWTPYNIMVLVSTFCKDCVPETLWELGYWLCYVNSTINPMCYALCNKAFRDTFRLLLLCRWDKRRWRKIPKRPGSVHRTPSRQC
Method in brief: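 CHRM1-CHO calcium-flux assay, antagonist mode. Cells were seeded 18 h, dye-loaded 1 h at 37 C and given compound for 5 min at RT, then acetylcholine was added at 50nM. FDSS fluorescence was read 3 min; 15 concentrations, three runs.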

[15] = molecular target: Muscarinic acetylcholine receptor M1 (Homo sapiens) (UniProt P11229); assay: Cholinergic receptor muscarinic 1 (CHRM1) small molecule agonists, cell-based qHTS assay (AID 1963589); further: nearly all actives have a fitted effect of over 35% in size
Method in brief: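 CHO cells stably expressing human CHRM1, seeded 18 h at 37 C/5% CO2, dye-loaded 1 h at 37 C, then given compound in agonist mode; intracellular calcium fluorescence read kinetically at 1 s intervals. Fifteen concentrations, three independent runs.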

[16] = cAMP Responsive Elements (CRE) small molecule agonists, cell-based qHTS assay (AID 1963590)
Method in brief: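 CRE-bla HEK 293T cells in DMEM with 10% dialyzed FBS, NEAA, pyruvate and 25 mM HEPES were plated 18 h at 37 C/5% CO2, then exposed to compounds in DMSO for 3 h before LiveBLAzer B/G FRET substrate addition.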

[17] = molecular target: Beta-2 adrenergic receptor (Homo sapiens) (UniProt P07550); assay: Adrenergic beta2 receptor (ADRB2) small molecule antagonists, cell-based qHTS assay (AID 1963592); further: series mostly up to about 92 µM; nearly all actives have a fitted effect of over 50% in size
Chain of Beta-2 adrenergic receptor (Homo sapiens) (P07550 whole entry, looked up): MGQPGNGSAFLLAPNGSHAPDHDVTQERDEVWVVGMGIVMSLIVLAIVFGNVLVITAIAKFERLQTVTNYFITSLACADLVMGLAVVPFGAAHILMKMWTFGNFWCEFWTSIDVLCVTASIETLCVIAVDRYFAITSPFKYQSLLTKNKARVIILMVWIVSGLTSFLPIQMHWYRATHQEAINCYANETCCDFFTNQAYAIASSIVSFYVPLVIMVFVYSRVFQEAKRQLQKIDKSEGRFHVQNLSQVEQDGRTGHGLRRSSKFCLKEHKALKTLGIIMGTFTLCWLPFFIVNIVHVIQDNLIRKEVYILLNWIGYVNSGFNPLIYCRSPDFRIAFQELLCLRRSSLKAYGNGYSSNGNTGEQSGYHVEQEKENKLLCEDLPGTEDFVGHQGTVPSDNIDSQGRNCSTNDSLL
Method in brief: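 Cells (CHO, stable ADRB2 overexpression) incubated 18-20hr at 37C; compounds added from DMSO; agonist mix (1nM isoproterenol, 100uM IBMX, 25uM Ro-20-1724) added; 0.5hr RT; d2-cAMP and anti-cAMP-cryptate added; 1hr RT; 665/615 nm read.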

[18] = molecular target: D(2) dopamine receptor (Homo sapiens) (UniProt P14416); assay: Dopamine D2 receptor (DRD2) small molecule agonists, cell-based qHTS assay (AID 1963594); further: nearly all actives have a fitted effect of over 35% in size
Chain of D(2) dopamine receptor (Homo sapiens) (P14416 whole entry, looked up): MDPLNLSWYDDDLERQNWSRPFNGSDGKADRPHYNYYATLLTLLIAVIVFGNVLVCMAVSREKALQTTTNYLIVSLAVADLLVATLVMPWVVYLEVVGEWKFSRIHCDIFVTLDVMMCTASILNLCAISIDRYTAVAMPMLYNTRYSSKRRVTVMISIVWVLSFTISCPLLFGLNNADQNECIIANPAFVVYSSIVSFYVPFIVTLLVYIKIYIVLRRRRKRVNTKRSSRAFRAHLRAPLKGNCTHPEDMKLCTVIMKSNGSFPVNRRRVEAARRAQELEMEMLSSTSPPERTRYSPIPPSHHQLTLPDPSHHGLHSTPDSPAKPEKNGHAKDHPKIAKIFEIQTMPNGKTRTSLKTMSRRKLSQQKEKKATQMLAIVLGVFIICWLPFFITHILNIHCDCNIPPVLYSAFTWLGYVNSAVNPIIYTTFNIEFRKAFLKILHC
Method in brief: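 cAMP accumulation in DRD2-HEK293 cells measured by HTRF after 1 h detection; compounds added 10 min before NKH477 (200nM […]) forskolin-analogue stimulation, 30 min at room temperature, with Ro20-1724 present at 0.1 mM final.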

[19] = molecular target: D(2) dopamine receptor (Homo sapiens) (UniProt P14416); assay: Dopamine D2 receptor (DRD2) small molecule antagonists, cell-based qHTS assay (AID 1963595; active means well fitted inhibition curve with a large enough effect in the signal ratio in the repeat runs, with a control signal flat; the % refers to the signal ratio)
Method in brief: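 HEK293 cells stably expressing DRD2 were preincubated with 0.1 mM Ro20-1724, then with compound for 10 min at room temperature. Cells were stimulated with 200 nM NKH477 plus 12 nM quinpirole for 30 min, and cAMP was read by HTRF.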

[20] = cAMP Responsive Elements (CRE) small molecule antagonists, cell-based qHTS assay (AID 1963591; active means well fitted inhibition curve with a large enough effect in the signal ratio in the repeat runs, not every such curve was filed as active; the % refers to the signal ratio)
Method in brief: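 CRE-bla HEK293T cells were plated 18 h at 37 °C/5% CO2, pinned with compound in DMSO, then stimulated with NKH477 at 0.25 uM final for 3 h. LiveBLAzer B/G FRET substrate was added and plates incubated 2 h at room temperature.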

Measured: Potency

C#CC(C)N(C)C(=O)Nc1ccc(Cl)cc1 (stereo not drawn)
not listed: [20]
inactive: all other assays above

CCCc1ncc(C(=O)O)s1
not listed: [17]
inactive: all other assays above

CC1CC(C)C(=O)C1=O (stereo not drawn)
not listed: [20]
inactive: all other assays above

CC(=O)NC(=O)c1ccccc1O
not listed: [17] | [18]
inactive: all other assays above

O=C(c1ccccc1)c1cccc(O)c1
not listed: [20]
inactive: all other assays above

COC(=O)c1ccc(OC)cc1
not listed: [20]
inactive: all other assays above

— PubChem BioAssay (Tox21)
